# A number with no mark means an inactive call. Active and inactive are the calls of the source. Cut-off read from the data, not from the text of the source: active = inhibition above about 30%; inactive = the rest.
# Tested on: transactivating tegument protein VP16 (Human herpesvirus 1), Gal4-VP16 luciferase reporter
# Test: VP16 transactivation inhibitors, counter-screen for SRC3 inhibitor project, cell-based, luminescence, high throughput (AID 588794)
# Conditions: mammalian cells, VP16-driven luciferase reporter luminescence; at 3.6 µM; stronger effect = higher value
row,Compound,inhibition
1,CCn1nc(C(=O)OCC(=O)c2ccc3c(c2)OCCO3)c2ccccc2c1=O,-5.51%
2,CC(=O)c1c(C)[nH]c(C(=O)CSc2nc3ccccc3n2C)c1C,11.8%
3,O=C(Cn1cnc([N+](=O)[O-])n1)N/N=C/c1cc(Cl)ccc1O,27.4%
4,COc1cccc(CNCCO)c1OCc1ccccc1,8.14%
5,Cc1ccc(S(=O)(=O)NCCC(=O)N2CCN(c3ccccc3)CC2)cc1C,-3.89%
6,COc1cc(NC(=O)c2cc3ccccc3cc2OC)ccc1NC(=O)c1cccs1,-1%
7,NC(=S)N/N=C1\CCOc2ccc(Cl)cc21,9.88%
8,COc1cccc(C(=O)/C=C/c2ccc(OCC#N)c(OC)c2)c1,23.2%
9,CCCCCCCN1C2=NCCCN2c2ccccc21,21%
10,CCOC(=O)c1ccc2nc(Nc3nc4ccc(F)cc4s3)sc2c1,3.4%
11,CCC(O)CC(C(=O)NNc1ccccc1)C(=O)NNc1ccccc1 (stereo not given),11.1%
12,C=CC[C@@H](CC(=O)NCCO)C(=O)NC[C@H](OC(=O)[C@@H](CC=C)Cc1ccc(F)cc1)c1ccccc1,2.08%
13,Cc1cccc(Nc2nc(-c3c(C)nc4ccccn34)cs2)c1,24.4%
14,Cc1ccc(S(=O)(=O)NCc2ccc(C(=O)N3CCN(c4ccc([N+](=O)[O-])cc4)CC3)cc2)cc1,36.9% (active)
15,COc1cccc(/C=N/Nc2nc3ccccc3n3cnnc23)c1O,1.79%
16,CCc1ccc(CN(C)C(=O)c2cc(COc3cccc4cnccc34)on2)cc1,33.7% (active)
17,COc1ccc(C(=O)/C=C/c2cc(OC)c(O)c(OC)c2)c(F)c1,17.7%
18,CCOC(=O)c1c(-c2ccccc2)nnn1-c1nc(OCC)nc(N2CCCCC2)n1,0.51%
19,O=C(Oc1ccc(F)cc1C(=O)/C=C/c1cccs1)c1cccc([N+](=O)[O-])c1,-23.3%
20,CCOC(=O)c1c(C)[nH]c(C)c1C(=O)COC(=O)/C=C/c1cccc(Cl)c1,-1.23%

row,Compound,inhibition
1,NC(=S)N/N=C\c1c(OCc2ccccc2Cl)ccc2ccccc12,27.6%
2,COc1cc(C(F)(F)F)c(C(=O)N(C)Cc2cc(Cl)cc(Cl)c2)cn1,-2.09%
3,CCCC(=O)NC(c1ccc2c(c1)OCO2)c1cc(Cl)c2cccnc2c1O (stereo not given),25.3%
4,Cn1ncc2c(O/N=C(\N)c3ccc(C(F)(F)F)cc3)ncnc21,1.06%
5,Cc1ccc(S(=O)(=O)Nc2ccc3c(c2)OCCO3)cc1C,-2.28%
6,COC(=O)c1ccccc1NC1=C/C(=N\S(=O)(=O)c2cccs2)c2ccccc2C1=O,6.65%
7,CN[C@H]1CCc2cc(OC)c(OC)c(OC)c2-c2ccc(OC)c(=O)cc21,-10.4%
8,Cc1ccc(O)c(C(=O)c2cnc3c(c2)COc2ccccc2-3)c1,5.53%
9,CCn1c(C)nc2cc(C(=O)N/N=C(\C)c3ccc(OC)cc3O)ccc21,8.7%
10,COc1ccc2c(c1)CCc1cnc(N)nc1-2,10.4%
11,Clc1ccc(-c2noc(CSc3nnc(-c4ccncc4)n3-c3ccccc3)n2)cc1,8.1%
12,Cc1ccc(C(=O)N/N=C/c2ccc(-c3cccc(C(F)(F)F)c3)o2)cn1,4.45%
13,Cc1cccc(OCC(=O)NCC(=O)N/N=C/c2ccc(O)cc2O)c1,14%
14,CCN1C/C(=C/c2ccc(N3CCOCC3)cc2)C(=O)/C(=C/c2ccc(N3CCOCC3)cc2)C1,22.6%
15,CCn1cc(C(=O)NCc2ccccn2)c(=O)c2cc(F)c(N3CCN(C)CC3)cc21,3.18%
16,Cc1ccc(S(=O)(=O)N(C)c2ccc(OCC(=O)OCc3c(C)noc3C)cc2)cc1,-6.86%
17,Cc1cc(C=C2C(=O)c3ccccc3C2=O)c(C)n1-c1cccc(C(=O)O)c1,10.4%
18,Cc1ccsc1C(=O)C1CCCN(Cc2cccn2-c2ccc(Cl)cn2)C1 (stereo not given),23.2%
19,O=c1cc(CNc2cc(C(F)(F)F)cc(C(F)(F)F)c2)nc2sccn12,3.94%
20,Cc1ccc(-n2c(-c3ccccc3)c[n+]3c2CCC3)cc1,30.6% (active)
